From PubChem BioAssay

Molecular target: Left-right determination factor 2 (Homo sapiens) (UniProt O00292)
Test: LEFTY2 binders on small-molecule microarrays, primary screen, biochemical, small-molecule microarray, 635 nm fluorescence scan (AID 1110)
Settings: LEFTY2 binding, higher = more signal

Sequence of Left-right determination factor 2 (Homo sapiens) (O00292 whole entry, looked up): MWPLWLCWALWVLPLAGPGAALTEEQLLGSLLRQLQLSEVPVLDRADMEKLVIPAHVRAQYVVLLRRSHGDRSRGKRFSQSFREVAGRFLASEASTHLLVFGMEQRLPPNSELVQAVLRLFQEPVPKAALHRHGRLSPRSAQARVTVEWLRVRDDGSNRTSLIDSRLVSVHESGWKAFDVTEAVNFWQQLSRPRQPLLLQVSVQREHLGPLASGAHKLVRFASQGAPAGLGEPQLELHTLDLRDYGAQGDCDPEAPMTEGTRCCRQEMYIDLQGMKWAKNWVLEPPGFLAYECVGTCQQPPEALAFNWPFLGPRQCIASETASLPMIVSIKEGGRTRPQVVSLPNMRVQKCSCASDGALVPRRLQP

Question: With `CCOC(=O)C[C@H]1[C@H](OC(=O)c2ccccc2-c2ccccc2)[C@@H](NC(=O)c2ccc(-c3ccccc3)cc2)c2cc(OCCCO)ccc2N1C(=O)c1ccc2ccccc2n1` as the compound, how does the composite z-score read?
Answer: Its composite z-score is 0.465.

Question: How did the composite z-score turn out when `C=CCC(OC(C)=O)[C@@H]1[C@@H](N(Cc2ccc(-c3ccccc3)cc2)C(=O)Cc2ccc(F)cc2)c2cc(OCCCO)ccc2N1C(=O)Cc1ccc(OC)cc1` (stereo not given in full) was run?
Answer: Its composite z-score is 0.0922.

Question: With `O=C(NCC(F)(F)F)[C@@H]1c2ccccc2C(=O)N(Cc2ccc(OC(F)(F)F)cc2)[C@H]1c1ccc(CO)cc1` as the compound, how does the composite z-score read?
Answer: The composite z-score was 0.174.

Question: For `COC(=O)CCCCCCC(=O)Nc1ccc(NC(=O)CCCC[P+](c2ccccc2)(c2ccccc2)c2ccccc2)cc1`, which composite z-score is on record?
Answer: Its composite z-score is 0.749.

Question: For `CCCCCCc1nc(C2CC2)cc2c1[Si](C(C)C)(C(C)C)OC2`, which composite z-score is on record?
Answer: The composite z-score was -0.53.

Question: How did the composite z-score turn out when `O=C1O[C@H](c2ccccc2)[C@H](c2ccccc2)N2[C@H]1[C@@H](C(=O)Nc1nc3ccccc3s1)[C@]1(C(=O)Nc3ccccc31)[C@H]2c1ccc(OCCO)cc1` was run?
Answer: Its composite z-score is 0.807.

Question: Which composite z-score does the source give for `C=C(/C(=C/C[C@H](OC(=O)c1ccncc1)c1ccc(CO)o1)c1cc(C(=O)OC)ccc1OC)C(C)C` here?
Answer: Its composite z-score is 0.34.

Question: For `CN(C)C(=O)[C@@]1(CCS(=O)(=O)c2ccccc2)N=C(c2ccc(OCCCO)cc2)O[C@H]1c1ccccc1`, which composite z-score is on record?
Answer: Its composite z-score is -0.757.

Question: How did the composite z-score turn out when `O=C1OCCC/C=C\[C@H]2OC34C=CCN(CCN5CCOCC5)C(=O)[C@H]3N(CCCCCCO)C(=O)[C@@H]4C12` (stereo not given in full) was run?
Answer: The composite z-score was -0.311.

Question: Which composite z-score does the source give for `O=C1C2C=CC(C(O)c3ccc(Br)cc3)N(Nc3ccccc3F)C2C(=O)N1c1ccccc1` (stereo not given) here?
Answer: Its composite z-score is -0.134.

Question: `CCCCC(=C=CC[C@@H](O)c1ccccc1OCCO)C[C@@H](O)COCc1ccccc1` was tested. Which composite z-score did it give?
Answer: Its composite z-score is -0.608.

Question: Which composite z-score does the source give for `O=C1O[C@@H](c2ccccc2)[C@@H](c2ccccc2)N2[C@@H](c3ccc(O)cc3)[C@]3(C(=O)Nc4ccc(C#CC5=CCCCC5)cc43)[C@@H](C(=O)NC[C@H](O)c3ccccc3)[C@H]12` here?
Answer: The composite z-score was 0.915.

Question: How did the composite z-score turn out when `NC(=O)NCC#Cc1ccc2c(c1)[C@]1(C(=O)N2)[C@H](C(=O)NC[C@H](O)c2ccccc2)[C@H]2C(=O)O[C@H](c3ccccc3)[C@H](c3ccccc3)N2[C@@H]1c1ccc(OCCO)cc1` was run?
Answer: Its composite z-score is -0.461.

Question: `CC(C)N1CC=CC23O[C@@H]4C=CCOC(=O)[C@@H]4[C@H]2C(=O)N(CCCO)[C@@H]3C1=O` (stereo not given in full) was tested. Which composite z-score did it give?
Answer: Its composite z-score is -0.932.

Question: Which composite z-score does the source give for `N#Cc1ccc(C(O)C2C=CC3C(=O)N(c4ccccc4)C(=O)C3N2Nc2ccccc2)cc1` (stereo not given) here?
Answer: The composite z-score was -0.224.

Question: Which composite z-score does the source give for `CCCCN1CC=CC23O[C@@H]4/C=C\CCC(C)OC(=O)C4[C@H]2C(=O)N(C(CO)C(C)C)[C@@H]3C1=O` (stereo not given in full) here?
Answer: Its composite z-score is -0.406.

Question: Which composite z-score does the source give for `C=CCN1Cc2ccccc2[C@H]2OC(c3ccc(OCCCO)cc3)=N[C@@]2(CC=C)C1=O` here?
Answer: The composite z-score was 0.725.

Question: With `CC(CO)N1C(=O)[C@@H]2[C@H]3C(=O)OCC=C[C@H]3OC23C=CCN(CCN2CCOCC2)C(=O)[C@@H]13` (stereo not given in full) as the compound, how does the composite z-score read?
Answer: The composite z-score was -0.396.

Question: Which composite z-score does the source give for `CCCCCCc1nc(-c2cc(C)c(OC)c(C)c2)c(C)c2c1[Si](C(C)C)(C(C)C)OC2` here?
Answer: Its composite z-score is -0.0571.

Question: Which composite z-score does the source give for `C=C(COC)/C(=C/C[C@H](OC(=O)c1ccncc1)c1ccccc1OCCO)c1cnc2ccccc2c1` here?
Answer: Its composite z-score is 0.76.

Question: For `CO[C@H]1O[C@H](CO)[C@@H](OC(=O)Nc2ccc3c(c2)OCO3)[C@H](OC(=O)c2cc3ccccc3[nH]2)[C@H]1OC(=O)c1cc2ccccc2[nH]1`, which composite z-score is on record?
Answer: Its composite z-score is 0.117.

Question: Which composite z-score does the source give for `O=C1N(Cc2ccccc2)c2ccccc2[C@@H]2OC(c3ccc(OCCCO)cc3)=N[C@]12Cc1ccccc1` here?
Answer: Its composite z-score is 0.0601.

Question: Which composite z-score does the source give for `CCOC(=O)c1ccc(NC(=O)O[C@H]2[C@H](OC(=O)Nc3ccc4c(c3)OCO4)[C@@H](OC(=O)Nc3ccc4c(c3)OCO4)[C@@H](OC)O[C@@H]2CO)cc1` here?
Answer: Its composite z-score is 0.48.

Question: How did the composite z-score turn out when `C=CCC(OC(C)=O)[C@@H]1[C@@H](N(Cc2cccc3ccccc23)C(=O)Cc2ccc(OC)cc2)c2cc(OCCCO)ccc2N1C(=O)c1ccc2ccccc2n1` (stereo not given in full) was run?
Answer: The composite z-score was 0.172.

Question: How did the composite z-score turn out when `COCCCNC(=O)[C@@]1(Cc2ccccc2CN=[N+]=[N-])N=C(c2ccc(OCCCO)cc2)O[C@H]1c1ccccc1` was run?
Answer: The composite z-score was -0.0313.

Question: Which composite z-score does the source give for `COC(=O)[C@@]1(Cc2ccccc2)[C@H]2c3cc(C(=O)N(C)C)n(CCc4ccc(O)c(OC)c4)c3C[C@H]2CN1C(=O)c1ccccc1` here?
Answer: Its composite z-score is 0.38.

Question: With `CN1C(=O)C2C=CC(C(O)COCc3ccccc3)N(N(c3ccccc3)c3ccccc3)C2C1=O` (stereo not given) as the compound, how does the composite z-score read?
Answer: Its composite z-score is -0.142.

Question: `CC(c1ccccc1)C(O)C1C=CC2C(=O)N(c3ccccc3)C(=O)C2N1Nc1ccc([N+](=O)[O-])cc1` (stereo not given) was tested. Which composite z-score did it give?
Answer: The composite z-score was 0.365.

Question: With `[N-]=[N+]=NCc1ccccc1[C@H]1OC(c2ccc(OCCCO)cc2)=N[C@@]1(CCS(=O)(=O)c1ccccc1)C(=O)N1CCCCC1` as the compound, how does the composite z-score read?
Answer: The composite z-score was 0.651.

Question: For `[N-]=[N+]=Nc1ccccc1C[C@]1(C(N)=O)N=C(c2ccc(OCCCO)cc2)O[C@H]1c1ccccc1N=[N+]=[N-]`, which composite z-score is on record?
Answer: The composite z-score was -0.0114.

Question: For `COc1cc(CO)cc(I)c1O[C@H]1C=C(C(=O)NCCO)C[C@@H](NCc2ccc(F)cc2)[C@@H]1O`, which composite z-score is on record?
Answer: Its composite z-score is 0.275.

Question: For `CCCC[C@@H]1C[C@H]1[C@@H](NC(=O)c1cccs1)c1ccc(C(F)(F)F)cc1`, which composite z-score is on record?
Answer: Its composite z-score is -0.45.

Question: With `COCCOC(=O)N1C(=O)[C@@]2(c3cc(C#CC4=CCCCC4)ccc31)[C@H](C(N)=O)[C@H]1C(=O)O[C@H](c3ccccc3)[C@H](c3ccccc3)N1[C@@H]2c1ccccc1OCCO` as the compound, how does the composite z-score read?
Answer: Its composite z-score is 0.423.

Question: With `O=C1OCCC=C[C@H]2OC34C=CCN(Cn5nnc6ccccc65)C(=O)[C@H]3N(CCCCCCO)C(=O)[C@@H]4C12` (stereo not given in full) as the compound, how does the composite z-score read?
Answer: The composite z-score was -1.51.

Question: With `Cc1ccc(S[C@]2(C(=O)O)CC(=O)N(Cc3cc(C(F)(F)F)cc(C(F)(F)F)c3)[C@@H]2c2ccc(CO)cc2)cc1` as the compound, how does the composite z-score read?
Answer: The composite z-score was -2.28.
